Experimental data reported in PubChem BioAssay AID2289 (National Center for Advancing Translational Sciences (NCATS), 2010).
In all, about 340,000 compounds went through this assay and about 3,300 (0.97%) were called active. Inconclusive results (about 9%) are left out. The call rests on the fitted dose curve; in most records, active means well fitted inhibition curve with a large enough effect; inconclusive means small, poorly fitted or top-dose-only effect, or effect the other way; inactive means flat fitted curve, though single readings scatter. The list shows a part of the results.

Experiment: qHTS Assay for Modulators of miRNAs and/or Inhibitors of miR-21; further: nearly all actives have a fitted effect of over 55% in size
Settings: HeLa miR-21-FLuc reporter, luciferase luminescence, 48 h; actives lower the signal
Description: MLSCN Grant: 1 R21 NS059478-01 Assay Provider: Qihong Huang, The Wistar Institute NCGC Assay Overview: MicroRNAs (miRNAs) are endogenously encoded small (~20-25 nucleotides), nonprotein-coding RNAs that are involved in post-transcriptional repression of target messenger RNAs (mRNAs) (Le and Hannon, 2004). Estimated to be involved in the regulation of 30% of all protein-coding mRNAs (Filipowicz et al., 2008), miRNAs play a significant role in many biological processes including cellular differentiation and tissue development (Ghildiyal and Zamore, 2009).
NCGC Assay Protocol Summary: Reagents: HeLa cells stably expressing firefly luciferase (FLuc) under the control of a CMV promoter (upstream) and a miR-21 binding sequence directly downstream of the gene. These cells endogenously express miR-21. Control compounds used were compound C3 (provided by collaborator), N6-phenyladenosine (MP Biomedicals, 0215379625), and DMSO. Assay Summary: 6uL of HeLa miR-21-FLuc cells in assay buffer (DMEM, Invitrogen #21063-029; 10% FBS, HyClone #SH30071.03) were dispensed at 2000cells/well (3.3 x 10^5 cells/mL) into Greiner solid-white TC-treated 1536-well plates using a Multidrop Combi (Thermo Fisher Scientific). Plates were incubated for one hour at 37 degree Celsius, 95% humidity, 5% CO2. These assay plates were then treated with 23nL of compound or DMSO using a Kalypsys pin tool, which allows for delivery of a 24-point titration of each compound to the assay plate, with a final compound concentration ranging from approximately 40uM to 5pM. Assay plates were then incubated for 48 hours. After incubation, plates were allowed to come to RT for one hour prior to delivery of 3uL of 3X luciferase detection reagent. After a 15 minute incubation to allow for cell lysis, luciferase activity was measured using a ViewLux CCD imager (PerkinElmer), with an average exposure time of 2-12 seconds. Keywords: NIH Roadmap, MLPCN, MLSMR, qHTS, miR-21, microRNA, firefly luciferase, FLuc.
Potency means the concentration at half of the fitted maximal effect.

Potency, active:
C=CCSc1cc(C)nc2c(-c3ccccc3)cnn12 2.07 µM
O=C(Nc1ccc2oc(-c3ccccc3Cl)nc2c1)c1ncn[nH]1 0.927 µM
O=C(N=C1N=C2C=CC(Br)=CN2Cc2ccccc21)c1ccc([N+](=O)[O-])cc1[N+](=O)[O-] 3.69 µM
Cc1ccc(-c2nc3ccccc3nc2NN)cc1 1.17 µM
CN(C)c1ccc(/C=C2\CCCCC2=O)cc1 2.07 µM
C=CCN(C(=O)c1oc2c(Cl)cc(C)cc2c1C)C1CCS(=O)(=O)C1 (stereo not drawn) 10.4 µM
Cc1csc2nc(CSc3nc4ccccc4o3)c(Br)n12 4.65 µM
CCN(CC)C(=O)c1cc(-c2ccccc2OC)on1 13.1 µM
COc1ccc(OCC(=O)Nc2ccc(-c3nc4cc(C)c(C)cc4o3)cc2)cc1 0.131 µM
CCSc1nnc2ccc(-c3ccc(OC)c(OC)c3)nn12 14.7 µM
O=C(Nc1ccc(Br)cc1)C1Cc2ccccc2O/C1=N\O (stereo not drawn) 7.36 µM
O=C(CSc1cccs1)Nc1cccc2ccccc12 10.4 µM
O=S1(=O)CCN2C(=N1)Sc1c2ccc2c1CCCC2 13.1 µM
O=c1[nH]c(/C=C/c2ccc(Br)cc2)nc2ccccc12 0.369 µM
COc1ccc(C2CC(=O)N(C)c3ccccc3S2)cc1OC (stereo not drawn) 18.5 µM
COc1cccc(CN=C2Nc3ccccc3CS2)c1 4.65 µM
COc1ccccc1OCCCOc1ccc([N+](=O)[O-])cc1Cl 7.36 µM
c1ccc2c(SCc3cn4ccccc4n3)nncc2c1 14.7 µM
COc1ccc(-n2cc(-c3ccccc3)nc2SC)cc1 8.26 µM
Nc1nc(N2CCN(c3ccccn3)CC2)nc2ccccc12 6.56 µM
Brc1ccc(/C=N/Nc2nc3ccccc3o2)cc1 1.04 µM
Cc1cccnc1NC(=S)NC(=O)/C=C/c1ccco1 9.27 µM
CN(C)c1ccc(N=Nc2cccc(F)c2)cc1 2.07 µM
CCOC(=O)C1(Cc2ccccc2)CCCN(C(=O)c2cnn(CC)c2)C1 (stereo not drawn) 9.27 µM
C/C(CC(=O)Nc1cc(C)cc(C)c1)=N\NC(=O)c1ccccn1 4.65 µM
CC1Oc2ccccc2N(CC(=O)NCc2ccccc2)C1=O (stereo not drawn) 9.27 µM
COc1ccc(/C=N/Nc2ccccn2)cc1O 7.36 µM
COc1ccc(-c2coc3cc(O)ccc3c2=O)cc1OC 13.1 µM
COc1ccc(Cl)c2c1[nH]c1nc(SCc3ccccn3)nnc12 1.65 µM
N/C(=N\OC(=O)CSc1ccccc1)c1ccc([N+](=O)[O-])cc1 4.65 µM
CC(=O)Nc1ccc(-c2csc(NCc3ccco3)n2)cc1 4.14 µM
Cc1cccc2nc(COc3ccc(Cl)c4cccnc34)cn12 16.5 µM
CC(C)N1CCC(=NNC(=O)c2cccs2)CC1 6.56 µM
CC(C)=CCN1CCN(Cc2cnc(N3CCOCC3)s2)CC1CCO (stereo not drawn) 1.65 µM
CC1SCC(NC(=O)c2ccccc2Cl)CS1 (stereo not drawn) 13.1 µM
Nc1ccccc1C(=O)N/N=C1\C2CN3CCN(C2)CC1(c1ccccc1)C3 7.36 µM
Cc1ccc(-c2nc(C#N)c(NCc3ccco3)o2)cc1 4.14 µM
O=c1sc2ccccc2n1CCCOc1ccccc1 4.14 µM
COc1cc(OC)cc(C(=O)NCC(=O)OCc2nc3ccccc3s2)c1 0.464 µM
N#Cc1ccc(/C=C(\C(=O)C(=O)O)c2ccc3ccccc3n2)cc1 1.04 µM
COc1cccc(N=Nc2c(N)[nH][nH]c2=O)c1 7.36 µM
CCOC(=O)c1ccc2ncc(-c3ccccc3)nc2c1 1.85 µM
COc1ccc(C(=O)OCc2csc(C)n2)c(O)c1 7.36 µM
O=C(Nc1ccccc1O)c1ccc(NC(=O)C2CC2)cc1 6.56 µM
COc1ccc(CNC(=O)Nc2cccc(Cl)c2)cc1 3.69 µM
Brc1ccc2oc(-c3ccn[nH]3)cc2c1 2.93 µM
Cc1[nH]c2ccccc2c1N=Nc1cccc(C(=O)O)c1 1.85 µM
CN(C)/N=C/c1ccc(OS(=O)(=O)c2ccccc2)cc1 3.29 µM
Cc1cccc2nc(CSc3nc4ccccc4o3)cn12 18.5 µM
CCC(CC)c1nnc(NC(=O)c2ccc3c(c2)OCO3)s1 7.36 µM
COc1ccc(C(=O)N[C@H](C(=O)Nc2nc3c(s2)CCCC3)C(C)C)cc1 2.93 µM
Nc1c(C(=O)N2CCCCC2)sc2nc3c(cc12)CCCC3 1.31 µM
COCCCNC(=S)N/N=C/c1ccc(N(C)C)cc1Cl 5.85 µM
Cc1nn2c(N)c(C#N)cnc2c1-c1ccccc1 16.5 µM
CCOC(=O)c1cn[nH]c1NC(=S)Nc1ccc(Cl)cc1 0.656 µM
Clc1ccc(-c2cn3nc4c(nc3n2)CCCC4)cc1 0.117 µM
O=c1c(Br)c(N2CCCC2)cnn1-c1ccccc1 1.85 µM
COc1ccccc1NC(CC(=O)c1ccccc1)C(=O)OCC(=O)c1ccc(C)c(C)c1 (stereo not drawn) 1.04 µM
CCC(NC(=O)c1ccccc1NC(=O)c1ccc(OC)cc1)C(=O)N1CCCC1 (stereo not drawn) 6.56 µM
CCCCC#Cc1ccc2c(c1)COc1c3ccccc3nn1-2 2.07 µM
O=C(N/N=C1\CCc2ccccc21)c1ccccc1Cl 1.85 µM
O=C(CC12CCC(CC1)C2)NCc1ccc2c(c1)OCO2 16.5 µM
CCCCNc1nc(N)nc(-c2cc(Cl)ccc2O)n1 0.927 µM
CCOC(=O)c1csc(-c2sccc2Br)n1 0.521 µM
CC(C)(C)C(=O)Nc1ccc(C(=O)OC2CCCCC2)cc1 0.927 µM
COc1ccc(Cn2c(C3CC3)nc3ccc(NC(=O)C4CC4)cc3c2=O)cc1 1.47 µM
N#Cc1cc2cc3c(cc2nc1SCC(=O)N1CCOCC1)OCO3 0.656 µM
CCCCC12CN3CCN(CC(C3)/C1=N\NC(=O)c1ccccc1N)C2 9.27 µM
O=c1[nH]n(Cc2ccccc2)c(=O)c2ccccc12 13.1 µM
Cc1ccc2nc(NC(=S)NC(=O)c3cccs3)sc2c1 0.656 µM
O=C(NC(=S)Nc1nc2ccccc2s1)c1cccs1 0.521 µM
O=S(=O)(c1cc(F)ccc1F)N1CCC2(CC1)OCCO2 5.21 µM
COc1cc(OC)c(C(=O)Nc2ccc3ccccc3c2)cc1OC 2.93 µM
COc1ccc(C(=O)c2cc3cccc(OC)c3o2)cc1 3.29 µM
COc1ccc(NC(=O)c2sc3nc[nH]c(=O)c3c2C)cc1 5.85 µM
COc1cc2ccccc2cc1C(=O)NC(=S)Nc1cccc(C(=O)O)c1 14.7 µM
COc1cccc2cc(C(=O)N3CCc4ccccc4C3)c(=O)oc12 16.5 µM
COc1ccc(NC(=O)c2ccc3nc[nH]c3c2)cc1 7.36 µM
O=C(Nc1ccc2ccccc2c1)c1cc(F)c(F)cc1Cl 0.656 µM
COc1cc(OC)c(C(=O)Nc2ccc(N(C)C)cc2)cc1OC 8.26 µM
COc1ccc(-c2cccc(C(=O)Nc3cccc(C(=O)O)c3)c2)cc1 6.56 µM
COc1cccc(NC(=O)c2cc3cccc(OC)c3o/c2=N\O)c1 0.414 µM
COc1ccc(C(=O)Nc2ccc3cn[nH]c3c2)c(OC)c1 4.65 µM
COc1cccc2cc(C(=O)Nc3ccc(C)cc3)c(=O)oc12 0.736 µM
CCOC(=O)CC(NC(=O)c1cc2cccc(OC)c2oc1=O)c1ccc(OC)cc1 (stereo not drawn) 16.5 µM
COc1cccc(NC(=O)c2cc3ccccc3cc2OC)c1 2.33 µM
COc1ccc(C(c2c(O)ccc3ccccc23)N2CCOCC2)c(OC)c1 (stereo not drawn) 11.7 µM
Cc1ccsc1C1NC(=O)c2c(sc3c2CCCC3)N1 (stereo not drawn) 5.85 µM
CCN(CC)c1ccc(NC(=O)C2CC3CCC2C3)cc1 (stereo not drawn) 10.4 µM
O=[N+]([O-])c1cc(C(F)(F)F)ccc1NCCOc1ccccc1 7.36 µM
O=[N+]([O-])c1ccccc1NCCOc1ccccc1 7.36 µM
Cc1cccc(C(=O)NC2CCCCCCC2)c1 2.93 µM
O=C(NC1CC1)c1ccc(-c2ccccc2)cc1 3.69 µM
N#Cc1ccc(C(=O)NC2CCCCCCC2)cc1 5.85 µM
O=C(NC1CCCCC1)c1ccc2c(c1)OCCO2 2.93 µM
N#Cc1nc(COc2ccccc2F)oc1N1CCCCCC1 16.5 µM
N#Cc1nc(-c2ccccc2Cl)oc1N1CCCCC1 16.5 µM
N#Cc1nc(COc2ccccc2)oc1N1CCCCC1 13.1 µM
O=C1c2ccccc2C(=O)c2cc(NC(=O)C3CC3)ccc21 0.736 µM
Cc1scc(C(=O)N/N=C/c2ccc(Cl)s2)c1C 1.65 µM
CC1CCCN(c2nc3ccsc3c(=O)s2)C1 (stereo not drawn) 8.26 µM
O=C(COc1ccccc1Cl)Nc1ccccc1C(=O)N1CCCCC1 6.56 µM
CC(=O)Cn1nnc2sc(-c3ccccc3)cc2c1=O 1.85 µM
CCn1c(O)c(/C=C2\C=Nc3ccccc32)sc1=O 1.17 µM
O=C(Nc1cccnc1)c1cc(-c2cc(Cl)ccc2O)n[nH]1 2.33 µM
CC(NC(=O)c1cc(COc2ccccc2)on1)c1nccs1 (stereo not drawn) 2.07 µM
COc1cccc2cc(-c3nc(-c4ccccc4F)no3)c(=O)oc12 0.185 µM
C/C(=N\NC(=O)c1nn(C)cc1Br)c1ccc(NC(=O)c2ccncc2)cc1 18.5 µM
